Anthrax LF inh2: inhibitors of Bacillus anthracis lethal factor protease. P15917. multiplex microsphere protease cleavage assay, LF. inhibition, % at 10 µM. 360,000 tested, 0.12% active; in the data active means inhibition above about 30%; inconclusive means no clear call, values can overlap the other calls
Target sequence (P15917 whole entry, looked up): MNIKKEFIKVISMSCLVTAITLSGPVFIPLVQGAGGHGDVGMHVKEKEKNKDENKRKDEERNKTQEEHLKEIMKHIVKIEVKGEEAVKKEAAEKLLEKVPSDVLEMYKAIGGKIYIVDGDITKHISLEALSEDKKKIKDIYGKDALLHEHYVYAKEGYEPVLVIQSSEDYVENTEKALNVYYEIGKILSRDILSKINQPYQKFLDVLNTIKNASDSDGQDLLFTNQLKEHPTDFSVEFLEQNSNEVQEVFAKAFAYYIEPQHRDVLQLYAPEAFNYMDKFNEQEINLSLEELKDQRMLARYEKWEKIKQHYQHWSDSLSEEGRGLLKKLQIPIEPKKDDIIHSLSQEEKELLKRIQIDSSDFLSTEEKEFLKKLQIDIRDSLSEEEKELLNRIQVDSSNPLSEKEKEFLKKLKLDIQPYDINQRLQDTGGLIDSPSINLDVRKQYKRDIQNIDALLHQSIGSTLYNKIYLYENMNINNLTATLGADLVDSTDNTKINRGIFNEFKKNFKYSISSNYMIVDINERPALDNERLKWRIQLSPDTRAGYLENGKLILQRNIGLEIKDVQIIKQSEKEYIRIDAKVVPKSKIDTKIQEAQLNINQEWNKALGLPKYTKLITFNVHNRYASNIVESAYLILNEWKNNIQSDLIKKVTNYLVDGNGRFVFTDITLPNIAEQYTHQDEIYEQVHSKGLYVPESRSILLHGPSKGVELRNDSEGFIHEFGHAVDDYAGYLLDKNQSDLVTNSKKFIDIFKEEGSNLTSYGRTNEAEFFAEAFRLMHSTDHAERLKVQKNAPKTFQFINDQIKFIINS
BoNT A protease: blocks Botulinum neurotoxin A light chain protease; inhibition, % at 10 µM; 360,000 tested, 0.17% active; multiplex microsphere protease substrate cleavage, flow cytometry; in the data active means inhibition above about 30%; inconclusive means no clear call, values can overlap the other calls
FBA Mtb inh: Mtb fructose-bisphosphate aldolase inhibition. purified M. tuberculosis FBA, fluorescence read-out. inhibition, % at 1 µM. 360,000 tested, 2.3% active. AID 588726
Autofluor counter: flagged as autofluorescent in microsphere protease counterscreen; compound autofluorescence counterscreen, microsphere flow cytometry; active compounds read high; fluorescence intensity (no concentration beside the values); 360,000 tested, 3.1% active; AID 624483; in the data active means fluorescence intensity above about 16000; inconclusive means no clear call, values can overlap the other calls
BoNT-F LC inh: inhibitors of Botulinum neurotoxin F light chain protease | Multiplex microsphere protease cleavage assay, flow cytometry | inhibition, % at 10 µM | 360,000 tested, 0.22% active | AID 588497; in the data active means inhibition above about 35%, passing the limit was not always enough; inconclusive means no clear call, values can overlap the other calls
GDH-TPI counter-1: inhibits GDH-TPI coupling enzymes, artifact for Mtb FBA screen. GDH-TPI coupled enzyme counterscreen, NADH absorbance. 360,000 tested, 1.2% active. inhibition, % at 4.8 µM; in the data active means inhibition above about 30%
Mtb FBA confirm: confirmation of M. tuberculosis fructose-bisphosphate aldolase inhibitors; shares compounds with FBA Mtb inh; purified M. tuberculosis FBA, fluorescence read-out; inhibition, % at 1 µM; 5,600 tested, 78% active; AID 651616
GDH-TPI counter-2: GDH-TPI inhibition counter-screen for FBA inhibitors; GDH-TPI coupled enzyme counterscreen, fluorescence; AID 652141; inhibition, % at 1 µM; 5,600 tested, 81% active; shares compounds with FBA Mtb inh; in the data active means inhibition above about 10%
Numbers stand for hits; – = inactive; ? = inconclusive; · = no result shown; + = active, no number. The list is not random: actives were taken first. Their share in the collection is about 6.7%. Unless noted, no stated cut-off is given here; in the data, active means inhibition above about 27%; inactive means the rest.

SMILES	Anthrax LF inh2	BoNT A protease	FBA Mtb inh	Autofluor counter	BoNT-F LC inh	GDH-TPI counter-1	Mtb FBA confirm	GDH-TPI counter-2
CCC(C)NC(=O)Cc1cn(C)c2ccccc12 (stereo unspecified)	–	–	101.8	–	–	–	–	–
CCCCNC(=O)CSc1nc2ccc(N3CCOCC3)cc2c(=O)n1CCc1ccccc1	–	–	–	–	–	–	·	·
O=C1NN=C2CCCCCCC12 (stereo unspecified)	–	–	28.6	–	–	–	85.2	70.4
Nc1nc(SCc2ccc(Cl)cc2Cl)n[nH]1	–	–	–	–	–	–	·	·
CC(=O)c1ccc(N2CCN(C(=O)CCCn3c(=O)[nH]c4ccsc4c3=O)CC2)cc1	–	–	–	–	–	–	·	·
CCN1CCCC1CNC(=O)c1cc2c(OC)cccc2[nH]1 (stereo unspecified)	–	–	30	–	–	–	61	34
CCOC(=O)N1CCC(N2C(=O)c3ccccc3C2Nc2ccc3c(c2)OCCO3)CC1 (stereo unspecified)	–	–	–	–	–	–	·	·
O=C1NC2=C(C(=O)c3ccccc32)C(c2ccccc2)N1 (stereo unspecified)	–	–	–	–	–	–	·	·
Cn1c(=O)c2cc(NC(=O)CCc3ccc(O)cc3)ccc2n1Cc1cccc(C(F)(F)F)c1	–	–	101.1	–	–	–	–	–
Cc1cc(C)c(C#N)c(Nc2ccccc2F)n1	–	–	–	–	–	–	·	·
COc1cc2[nH]cc(C(=O)NCc3ccccc3)c(=O)c2cc1OC	–	–	–	–	–	–	·	·
O=c1ccc2cc3c4c(c2o1)CCCN4CCC3	?	?	54	–	?	–	62	60
CCCCC1OC2(C)OC(=N)C1(C#N)C(C#N)(C#N)C2c1ccccc1 (stereo unspecified)	–	–	77.7	–	–	–	115.8	82.8
Cc1ccc(-c2cc(C(=O)NCc3ccccn3)c3ccccc3n2)cc1	–	–	28	–	–	–	123	116
CN(Cc1ccc(F)cc1)C(=O)CNC(=O)c1cccs1	–	–	64	–	–	–	–	–
CCN(CC)CCn1c2ccccc2c2cnc(N)c(C#N)c21	–	–	29	–	–	–	+	180
CC1=CC(c2ccccc2)n2nc(N)nc2N1 (stereo unspecified)	–	–	53	–	–	–	40	37
CCOC(=O)C1(Cc2ccc(Cl)cc2)CCN(Cc2cnc(N)nc2)CC1	–	–	–	–	–	–	·	·
CCN(Cc1cn2cccnc2n1)C1CCCCC1	–	–	109	–	–	–	–	–
CCCCCCc1cc2cc(C(=O)OCC)c(=O)oc2cc1O	–	–	44	–	–	–	136	97
COc1cccc2[nH]c(C(=O)NC(C)c3ccccc3)cc12 (stereo unspecified)	–	–	50	–	?	–	156	117
CC(C)(C)NC(=O)C(c1cccs1)N(Cc1ccco1)C(=O)c1csnn1 (stereo unspecified)	–	–	–	–	–	–	·	·
CC(C)(C)c1cc(C(=O)NNC(=O)Nc2ccccc2)n(Cc2ccccc2)n1	–	?	–	–	?	–	·	·
CC(C)NC(=O)NC(=O)COC(=O)C1CCCN1C(=O)c1cccs1 (stereo unspecified)	–	–	–	–	–	–	·	·
Cc1cc(=O)n2c(C(=O)Nc3ccc(C(=O)OC(C)C)cc3)c(C(=O)Nc3ccccc3)sc2n1	–	–	–	–	–	–	·	·
SMILES	Anthrax LF inh2	BoNT A protease	FBA Mtb inh	Autofluor counter	BoNT-F LC inh	GDH-TPI counter-1	Mtb FBA confirm	GDH-TPI counter-2
O=C(Nc1ccc2c(c1)OCO2)C1Cc2c(-c3ccc4c(c3)OCO4)ccnc2O1 (stereo unspecified)	–	–	35.8	–	–	–	77.0	60.8
CCOC(=O)Nc1ccc2nc(-c3cscn3)[nH]c2c1	–	–	27.7	–	–	–	50.5	37.9
C=CCn1c(NCCc2ccccc2)nc2c1c(=O)n(C)c(=O)n2C	–	–	–	–	–	–	·	·
CS(=O)(=O)c1ccc(-c2sc3cc4c(cc3c2C(=O)NN2CCOCC2)OCO4)cc1	–	–	48	–	–	37	104	85
Cc1ccc(C)c(C(=O)OCC(=O)NC(=O)NCc2ccccc2)c1	–	–	–	–	–	–	·	·
c1ccc(C(c2ccccc2)N2CCN(Cc3nnnn3C3CCCC3)CC2)cc1	–	–	–	–	–	–	·	·
CC/C(=N\NC(=O)c1ccc(CN(C)S(=O)(=O)c2ccc(C)cc2)cc1)c1ccc(OC(F)F)cc1	–	–	–	–	–	–	·	·
COc1ccc(C(=O)Nc2ccccc2C(=O)NCCN2CCOCC2)cc1	–	–	–	–	–	–	·	·
Cn1c(SCc2nc(-c3ccc(Cl)cc3)no2)nnc1-c1cccs1	–	–	–	–	–	–	·	·
COc1ccc(CN(CCC(c2ccccc2)C2CCOC(C)(C)C2)C(C)=O)cc1 (stereo unspecified)	–	–	–	–	–	–	·	·
CC(C)=CCOc1ccc2c(C)c(CC(=O)N3C[C@H]4C[C@@H](C3)c3cccc(=O)n3C4)c(=O)oc2c1C	–	–	107	–	–	–	183	129
Cc1ccc(NC(=O)C2CCN(C(=O)NC3CCCCC3)CC2)cc1Cl	–	–	–	–	–	–	·	·
C[C@H]1COc2c(N3CCN(C)CC3)c(F)cc3c(=O)c(C(=O)O)cn1c23	–	–	54.7	–	–	–	+	162.0
CCN(CC(=O)Nc1ccc2c(c1)OCO2)CC(=O)Nc1ccccc1C(F)(F)F	–	–	–	–	–	–	·	·
O=C1OCC2=C1C(c1ccc(F)cc1)c1cc3c(cc1N2)OCCO3 (stereo unspecified)	–	–	74	–	–	37	+	137
COc1ccc(-c2c3c(=O)n(C)c(=O)n(C)c3cn2N2CCOCC2)cc1	–	–	–	–	–	–	·	·
Cc1ccc(C)c(Oc2coc3cc(O)ccc3c2=O)c1	–	–	38	–	–	–	128	104
CCc1cc(=O)oc2c(C)c(O[C@@H]3O[C@H](CO)[C@@H](O)[C@H](O)[C@H]3O)ccc12	–	–	–	–	–	–	·	·
Cc1ccccc1CS(=O)(=O)CCC(=O)O	–	–	–	–	–	–	·	·
Cc1ccc2nc(CCc3nc4ccc(C)cc4o3)oc2c1	–	–	–	–	–	–	·	·
COc1ccccc1N1CCN(C(=O)CSc2nc(C)c(C)c(=O)[nH]2)CC1	–	–	–	–	–	–	·	·
CC(=O)NNC(=S)Nc1cc(S(=O)(=O)N(C)C)ccc1C	–	–	–	–	–	–	·	·
CCCn1c(=O)c2c(C(=O)OCC)cc(-c3ccco3)nc2n(CCC)c1=O	–	–	41	–	–	–	166	124

Compound activity: PubChem BioAssay, several laboratories
